High-throughput results (PubChem)
SENP8 block-1: blocks human SENP8 cleavage of Nedd8 substrate | Q96LD8 | 360,000 tested, 0.64% active | recombinant SENP8, Nedd8 substrate fluorescence | inhibition, % at 20 µM; in the data active = inhibition mostly above about 40%, no sharp cut-off; inactive = mostly below about 27%
SENP6 block: SENP6 protease inhibition; Q9GZR1; Recombinant SENP6 catalytic domain, aminoluciferin luminescence; 330,000 tested, 1.8% active; inhibition, % at 10 µM;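 active = inhibition above about 50% at the single tested dose, limit read from the data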
SENP7 inh: SENP7 protease inhibition; Q9BQF6; recombinant SENP7, Z-RLRGG-aminoluciferin luminescence, 40 min; inhibition, % at 5 µM; 330,000 tested, 1.5% active;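 active = inhibition above about 50% at the single test dose, limit read from the data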
Target sequence (Q9BQF6 706-1050 limits assumed): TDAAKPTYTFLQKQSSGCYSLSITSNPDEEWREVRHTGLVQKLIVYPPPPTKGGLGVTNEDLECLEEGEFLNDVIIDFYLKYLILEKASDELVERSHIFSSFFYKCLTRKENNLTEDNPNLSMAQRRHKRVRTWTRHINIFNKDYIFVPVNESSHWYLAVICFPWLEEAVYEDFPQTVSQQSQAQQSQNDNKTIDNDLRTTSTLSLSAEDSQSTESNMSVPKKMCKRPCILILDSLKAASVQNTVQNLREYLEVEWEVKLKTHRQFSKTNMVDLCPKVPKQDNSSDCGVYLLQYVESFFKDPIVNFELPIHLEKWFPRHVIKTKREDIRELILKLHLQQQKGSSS
C8 TRAIL sens: sensitizes caspase-8 expressing cells to TRAIL; NB7+C8 cells + TRAIL, ATPlite viability luminescence; inhibition (viability loss, TRAIL sensitization), % at 10 µM; 360,000 tested, 1% active; AID 624354;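 active = compounds causing at least 50% loss of cell viability in the single-dose screen, relative to plate controls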
PPC-1+TRAIL kill: compounds killing PPC-1 cancer cells with TRAIL present (potentiator screen, no TRAIL-free arm); PPC-1 cells + TRAIL, ATPLite viability luminescence; cell killing (% activity), % at 4 µM or 5 µM; 220,000 tested, 0.41% active;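 active = cell killing above 50% in the first pass at 4 µM, then a duplicate retest at 5 µM averaging 50% or more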
SENP8 block-2: SENP8 protease inhibition. AID 2540. purified SENP8, Z-RLRGG-aminoluciferin cleavage, luminescence. Q96LD8. 330,000 tested, 1.2% active. inhibition, % at 10 µM; in the data active = inhibition above about 50%
SENP8 confirm: confirmation of human SENP8 protease inhibitors; inhibition, % at 12.5 µM; shares compounds with SENP7 inh; AID 488912; Recombinant SENP8, Z-RLRGG-aminoluciferin luminescence, 60 min; 6,200 tested, 40% active;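 active = mean inhibition across replicates above about 50%, limit read from the data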
SENP6 confirm: human SENP6 inhibition, confirmed. shares compounds with SENP7 inh. recombinant SENP6, Z-RLRGG-aminoluciferin luminescence. inhibition, % at 12.5 µM. 6,200 tested, 58% active. AID 488915
SENP7 confirm: human SENP7 inhibition, confirmed. inhibition, % at 12.5 µM. 6,200 tested, 69% active. shares compounds with SENP7 inh. recombinant SENP7, Z-RLRGG-aminoluciferin luminescence, 40 min
Casp3 select: caspase-3 inhibition (SENP selectivity assay); purified caspase-3, Z-DEVD-aminoluciferin luminescence, 60 min; 6,200 tested, 60% active; shares compounds with SENP7 inh; inhibition, % at 12.5 µM; AID 488918;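 active = mean inhibition above about 50%, limit read from the data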
Target sequence (P42574 28-227 limits assumed): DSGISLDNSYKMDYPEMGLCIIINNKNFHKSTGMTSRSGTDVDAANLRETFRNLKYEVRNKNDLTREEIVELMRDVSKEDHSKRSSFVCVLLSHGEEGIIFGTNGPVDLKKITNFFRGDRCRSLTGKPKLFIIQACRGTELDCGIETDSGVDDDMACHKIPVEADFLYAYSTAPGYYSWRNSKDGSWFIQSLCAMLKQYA
Luc interf: luminescence interference (SENP counter-screen). inhibition, % at 12.5 µM. shares compounds with SENP7 inh. AID 488919. 6,200 tested, 39% active. Pre-incubated SENP8/Z-RLRGG-aminoluciferin, luciferase luminescence interference;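 active = mean inhibition above about 50% when retested at one dose, limit read from the data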
A number is an active result; – = inactive; · = not tested or not shown. An excerpt weighted towards active compounds, which were near 3% of everything screened.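 Rule for the calls, unless noted: active = mean inhibition above about 50% in the one-dose retest (limit read from the data); inactive = the rest.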

SMILES	SENP8 block-1	SENP6 block	SENP7 inh	C8 TRAIL sens	PPC-1+TRAIL kill	SENP8 block-2	SENP8 confirm	SENP6 confirm	SENP7 confirm	Casp3 select	Luc interf
CC(C)(C)c1ccc(O)c(O)c1	–	–	–	–	·	–	·	·	·	·	·
Cc1nc(C2COc3ccccc3O2)sc1C(=O)O (stereo not drawn)	–	88.0	79.8	–	–	83.5	89.9	90.6	99.4	96.7	88.1
NC(=O)c1ccccc1N/C=C/C(=O)c1ccccc1	–	94	91	57	–	88	87	95	102	96	81
O=C(CCCN1C(=O)/C(=C/c2ccccc2Cl)SC1=S)Nc1cccnc1	–	–	51	–	·	–	–	–	–	–	–
COc1cc(NC(=O)c2ccc3c(c2)OCCO3)ccc1NC(=O)c1ccccc1Cl	–	–	–	–	·	–	·	·	·	·	·
CN1/C(=C\C=C2/SC(=S)N(CC(=O)O)C2=O)C(C)(C)c2ccccc21	–	–	–	–	–	–	·	·	·	·	·
O=C1CCCC(=NNC(=O)c2cc3ccccc3cc2O)C1	–	90	88	–	·	89	89	92	101	93	88
O=C(Nc1nc2ccc(Cl)cc2s1)c1ccco1	–	86	89	–	–	81	–	80	59	86	–
O=C(O)c1cccc(NC(=O)c2ccc3c(c2)C(=O)N(CC2CCCO2)C3=O)c1 (stereo not drawn)	–	83	71	–	–	50	87	85	99	74	78
COc1ccc(C/C(=N\OC(C)=O)c2ccc(OC)cc2)cc1	–	95.5	98.3	–	·	90.7	92.4	96.5	101.8	96.2	95.3
CCOc1cc(C2NN=C(c3ccccc3)S2)ccc1OCc1ccc(F)cc1 (stereo not drawn)	–	82.9	–	–	–	50.2	–	71.5	93.6	75.4	70.2
O=C(c1c[nH]c2ccccc2c1=O)N1CCCCCC1	–	–	–	–	–	–	·	·	·	·	·
c1cncc(-c2nnc(-c3ccco3)o2)c1	–	–	–	–	–	–	·	·	·	·	·
N#Cc1c(NC(=O)c2cccnc2)sc2c1CCC2	–	–	–	–	–	–	·	·	·	·	·
Cc1cc([N+](=O)[O-])cc(/C=N\NC(=O)C2COc3ccccc3O2)c1O (stereo not drawn)	–	64	–	–	–	–	–	–	66	–	–
Cc1ccc(C(=O)Nc2cccc(C(=O)O)c2)cc1S(=O)(=O)N1CCCCC1	–	93	94	–	–	88	96	96	102	83	79
CC(C)[C@@H](C(=O)NCc1ccco1)N1C(=O)N2CCc3c([nH]c4ccccc34)[C@@]2(C)C1=O	–	–	–	–	·	–	·	·	·	·	·
Cc1ccc(/C(N)=N/OC(=O)c2cccc(F)c2)cc1	–	61	76	85	–	–	–	–	83	61	–
Cc1ccc(-c2nnc3sc(-c4ccncc4)nn23)cc1	–	–	57	–	–	–	–	–	–	–	–
Cc1cc(C)nc(NC(=O)/C=C/c2ccccc2Cl)n1	–	–	–	–	–	–	·	·	·	·	·
O=C1NC[C@H](CCCCN2C[C@H](Cc3ccccc3)N(CCc3ccc(O)cc3)C(=O)C2=O)N(CCc2ccccc2)C1=O	–	·	·	–	·	·	·	·	·	·	·
O=C(Nc1ccc(OC(=O)c2cccs2)cc1)c1ccco1	–	87	82	–	–	67	72	72	94	77	–
CC(=O)N(C1=C(N2CCOCC2)C(=O)c2ccccc2C1=O)c1ccc(C(=O)O)cc1	–	–	–	–	–	–	·	·	·	·	·
O=C(O)c1cc(N/N=C/c2cccnc2)ccc1Cl	–	–	–	–	–	–	·	·	·	·	·
Clc1ccccc1-c1nnc(-c2cccs2)o1	–	81	80	–	–	72	75	74	92	79	55
SMILES	SENP8 block-1	SENP6 block	SENP7 inh	C8 TRAIL sens	PPC-1+TRAIL kill	SENP8 block-2	SENP8 confirm	SENP6 confirm	SENP7 confirm	Casp3 select	Luc interf
Cn1c(N)c(C(=O)COC(=O)c2ccccc2C(=O)c2ccccc2)c(=O)n(C)c1=O	–	–	–	–	·	–	·	·	·	·	·
CCOC(=O)CC1=CCc2c1ccc(OC)c2OC	–	·	·	–	·	·	·	·	·	·	·
CC1CCCN(C(=O)c2ccc(-c3ccccc3Cl)o2)C1 (stereo not drawn)	–	50	–	–	·	–	–	–	59	–	–
COc1ccc(C(=O)O)c(OC)n1	–	–	–	–	–	–	·	·	·	·	·
Cc1ccc(NC(=O)Nc2cccs2)cc1	–	64	–	–	–	55	–	56	87	65	–
O=C(COC(=O)c1ccc([N+](=O)[O-])s1)NC(=O)NCc1ccccc1	–	87	–	–	–	66	75	84	–	–	–
O=C1C(C=Nc2ccccc2O)=C(O)c2ccccc21	45	96	–	–	–	95	88	95	100	95	96
O=C(Nc1nc2ccc(Br)cc2s1)c1ccco1	–	75	63	–	·	58	–	64	90	69	–
COc1ccc(NC(=O)C2=Cc3ccccc3OC2)cc1	–	68.1	72.5	–	–	61.3	59.4	59.7	86.9	65.5	–
COc1cc(CN2C[C@@H](CO)O[C@@H](n3cnc4c(N5CCCC5)ncnc43)C2)cc(OC)c1OC	–	·	·	–	·	·	·	·	·	·	·
Cc1ccc(C2=Nc3ccccc3N(C(=O)c3ccccc3)C(C)C2)cc1 (stereo not drawn)	–	–	–	–	–	–	·	·	·	·	·
Cc1ccc(-c2cc(C(=O)Nc3c(C)n(C)n(-c4ccccc4)c3=O)[nH]n2)c(O)c1C	–	–	–	–	–	–	·	·	·	·	·
CCOc1ccc(/C=C/C(=O)Oc2ccccc2)cc1	–	–	58.6	–	·	–	–	–	–	–	–
CCOc1cc(CNc2ccc3cn[nH]c3c2)ccc1OC	–	67.9	58.6	–	–	53.1	–	–	–	–	–
Cc1ccsc1C(=O)OCc1nnc(-c2ccccc2)o1	–	59	59	–	·	52	57	55	76	56	50
Cc1nc(NC(=O)/C=C/c2ccc(Cl)cc2Cl)sc1C(=O)N(C)C	–	–	–	–	–	–	·	·	·	·	·
CC1OC(Nc2ccc(N=Nc3ccccc3)cc2)C(O)C(O)C1O (stereo not drawn)	–	–	–	–	–	–	·	·	·	·	·
Cc1cc(C(=O)OCC(=O)N(C)c2ccccc2)c(C)o1	–	–	–	–	·	–	·	·	·	·	·
CCNC(=S)NNC(=O)CCn1cc(C)cn1	–	–	–	–	–	–	·	·	·	·	·
O=C(Nc1ccc2[nH]c(=S)sc2c1)c1ccccc1	–	–	52	–	–	–	66	67	88	83	74
